The list is not random: actives were taken first. Their share in the collection is about 19%.
ELG1 DNA repair = inhibitors of ELG1-dependent DNA repair in HEK293T cells; HEK293T ELG1-luciferase reporter, luminescence, 16 h; DNA damage induced by 5-fluorouridine; Potency, µM (series often up to 46.1 µM), most hits filed as inhibitors; hit rate 2.3% among 330,000; AID 504467; also: nearly all actives have a fitted effect of over 55% in size
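Quantitative HTS, concentration-response format. 2,000 cells/well co-treated with 5-fluorouridine and compound, 16 hr in 5% CO2 at 37 °C; ONE-Glo luminescence read after 30 min.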
IL1B secr inh = inhibitors of inflammasome signaling (IL-1 beta secretion). THP-1 LPS/ATP IL-1B secretion, AlphaLISA, 16 h; hits give low values. activity change, % at 57.5 µM. hit rate 4.7% among 360,000; in the data active = activity change below about -50%; inconclusive = mostly about -30% to -49%
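THP-1 cells pretreated 1 hr with compounds (up to 57.5 uM final), then stimulated with LPS (250 ng/mL final) plus ATP (1.25 mM final); secreted IL-1B measured by AlphaLISA after 16 hr, decreased signal indicating inhibition.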
TDP1 cell CPT = growth inhibition of DT40 Tdp1-/-;hTDP1 cells with camptothecin (screen for TDP1 inhibitors); Potency, µM (doses to about 46.2 µM), usual class: inhibitors; hit rate 12% among 420,000; chicken DT40 Tdp1-/-;hTDP1 cells + 20 nM CPT, ATP luminescence, 48 h; AID 686979; also: nearly all actives have a fitted effect of over 55% in size
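Chicken DT40 Tdp1-/- cells stably complemented with human TDP1 were seeded at 400 cells/well in medium containing 20 nM camptothecin, exposed to pin-transferred compounds, and grown at 37 °C for at least 48 hr. Viability was read as ATP luminescence.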
HT1080 IDH1KD tx = toxicity to HT-1080 IDH1 knockdown cells (counter line); HT-1080 IDH1 knockdown viability, ATP luminescence, 48 h; Potency, µM (doses to about 46.1 µM), most hits filed as cytotoxic; hit rate 2% among 360,000
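Viability of IDH1-knockdown HT-1080 fibrosarcoma cells was assessed by CellTiter-Glo after 48 h at 37 °C with titrated compound; concentration-effect curves were classified by fit quality and response size.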
DT40 TDP1 no CPT = qHTS for Inhibitors of human tyrosyl-DNA phosphodiesterase 1 (TDP1): qHTS in cells in absence of CPT; DT40 Tdp1-/- hTDP1 cells, no CPT, ATP luminescence, 48 h; Potency, µM (top dose mostly 46.2 µM), most hits filed as inhibitors; hit rate 15% among 420,000; AID 686978, 2013; also: nearly all actives have a fitted effect of over 55% in size
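Camptothecin absent (DMSO only). Human TDP1-complemented DT40 knockout cells, 400 cells/well, 37 °C for minimum 48 hr; ATP measured via CellTiter-Glo, 30 min dark incubation, luminescence.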
HT1080-NT tox = kills 2HG-producing HT-1080-NT fibrosarcoma cells; HT-1080-NT fibrosarcoma viability, CellTiter-Glo ATP luminescence, 48 h; Potency, µM (titrated, usually from 46.1 µM), actives largely listed as cytotoxic; hit rate 1.6% among 360,000; AID 686970;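 also: NT is the 2HG producing partner of a matched IDH1 knockdown line; nearly all actives have a fitted effect of over 55% in size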
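HT-1080-NT fibrosarcoma cells (2HG-overproducing), 750 cells/well in RPMI with 5% FBS, dosed after 2 h and incubated 48 h at 37C. CellTiter-Glo luminescence normalized to DMSO and no-cell wells; concentration-response curves fitted and classed.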
Of the large screens only hits and unclear results are named; the others gave an inactive call. Unless noted, calls follow the shape of the dose curve; as a rule, active = well fitted curve in the direction sought with a large enough effect; inconclusive = small, poorly fitted or top-dose-only effect, or another doubt; inactive = no such curve, though single readings can be large; an effect the other way counts as inactive or inconclusive.

CNC(=O)CN(c1ccc(C23CC4CC(CC(C4)C2)C3)cc1)S(C)(=O)=O	TDP1 cell CPT inconclusive, DT40 TDP1 no CPT 25.9µM
COc1ccc(C(=O)N2CCCC(C(=O)N3CCN(c4ccccc4)CC3)C2)cc1 (stereo not drawn)	none
COc1ccc(S(=O)(=O)N2CCN(c3ccccc3)CC2)cc1C(=O)N1CCCC1	none
Oc1ccc(/C=N/N=C(c2ccccc2)c2ccccc2)c(O)c1O	TDP1 cell CPT inconclusive, HT1080 IDH1KD tx inconclusive, DT40 TDP1 no CPT inconclusive
CCOC(=O)c1[nH]c(C)c(C(=O)N2CCc3c([nH]c4ccccc34)C2c2ccccn2)c1C (stereo not drawn)	IL1B secr inh -52, TDP1 cell CPT 16µM, DT40 TDP1 no CPT inconclusive
COc1ccccc1NC(=S)NCc1ccccc1	none
O=C(COc1ccc(Br)cc1CO)Nc1ccc(S(=O)(=O)N2CCCC2)cc1	ELG1 DNA repair inconclusive, IL1B secr inh -57.3, TDP1 cell CPT inconclusive, DT40 TDP1 no CPT inconclusive
COc1ccc(C(=O)N2CCC(c3nc(-c4ccc(S(=O)(=O)N5CCCC5)cc4)no3)CC2)cc1	TDP1 cell CPT 23.1µM, DT40 TDP1 no CPT 20.6µM (no result: ELG1 DNA repair, IL1B secr inh, HT1080 IDH1KD tx, HT1080-NT tox)
Cc1ccc(S(=O)(=O)N2CCOCC2)cc1NC(=O)COc1cccc(-n2cnnn2)c1	none
Cc1oc(-c2ccccc2Cl)nc1CS(=O)(=O)CC(=O)NCCN1CCOCC1	none
Cn1c(Sc2ccc(Br)cc2)c(C=O)c2ccccc21	ELG1 DNA repair inconclusive, IL1B secr inh -81, TDP1 cell CPT inconclusive, HT1080 IDH1KD tx 26µM, DT40 TDP1 no CPT 13µM, HT1080-NT tox inconclusive
NS(=O)(=O)c1ccc(CNc2ncnc3sccc23)cc1	TDP1 cell CPT inconclusive, DT40 TDP1 no CPT inconclusive
COc1cc2c(cc1OC)CN(C(=O)CN1CCN(S(=O)(=O)c3ccc(C)c(C)c3)CC1)CC2	TDP1 cell CPT 23µM, DT40 TDP1 no CPT 13µM
CCc1ccc(NC(=S)Nc2cccc3cnccc23)cc1	ELG1 DNA repair inconclusive, TDP1 cell CPT inconclusive, DT40 TDP1 no CPT 15µM
O=C(c1cccs1)N(CCN1CCCCC1)CC1CCCN(C2CCCC2)C1 (stereo not drawn)	ELG1 DNA repair inconclusive, TDP1 cell CPT inconclusive
COC(=O)[C@@]1(Cc2ccc(F)cc2)[C@H]2c3cc(C(=O)N4CCCC4)n(CCCNc4ncc(C(F)(F)F)cc4Cl)c3C[C@H]2CN1C(=O)c1ccccc1	ELG1 DNA repair inconclusive, TDP1 cell CPT inconclusive, DT40 TDP1 no CPT 16µM
O=C(O)C(=Cc1ccc([N+](=O)[O-])cc1)c1cccc(Cl)c1	TDP1 cell CPT 8.2µM, DT40 TDP1 no CPT inconclusive (no result: ELG1 DNA repair)
CCN=c1scc(-c2cccs2)n1/N=C/c1cc(OC)ccc1O	ELG1 DNA repair inconclusive, IL1B secr inh -61.7, TDP1 cell CPT inconclusive, DT40 TDP1 no CPT 20.6µM
CCOC(=O)C1CCN(c2c([N+](=O)[O-])c(C(Cl)Cl)nn2-c2ccccc2)CC1	TDP1 cell CPT inconclusive, DT40 TDP1 no CPT inconclusive
Cc1ccc(CNC(=O)C2CCCN(S(=O)(=O)N3CC(C)CC(C)C3)C2)cc1 (stereo not drawn)	HT1080-NT tox inconclusive
O=C(c1ccc(Cl)cc1)N1CCN(c2ccc(F)cc2)CC1	ELG1 DNA repair inconclusive, TDP1 cell CPT inconclusive, DT40 TDP1 no CPT inconclusive
C=CCn1c(SCC(=O)NC(N)=O)nnc1-c1cc2c(s1)CCC(CC)C2 (stereo not drawn)	DT40 TDP1 no CPT inconclusive
COc1ccc(C(=O)NCCn2cc(SCC(=O)NCC3CCCO3)c3ccccc32)cc1 (stereo not drawn)	none
COc1ccc(-c2csc(NC(=O)c3ccc(S(=O)(=O)N4CCc5ccccc5C4)cc3)n2)c(OC)c1	ELG1 DNA repair inconclusive, TDP1 cell CPT inconclusive, DT40 TDP1 no CPT 13µM
O=C(CSc1cccc[n+]1[O-])NC1CCCCCCC1	none
Cc1cc(N2CCC(N(C)C3CCCC3)CC2)nc2cc(O)ccc12	TDP1 cell CPT inconclusive, DT40 TDP1 no CPT 18µM
CCOC(=O)c1c(C)[nH]c(CCC(=O)Nc2ccc(Cl)cc2C)c1C	DT40 TDP1 no CPT inconclusive (no result: ELG1 DNA repair, IL1B secr inh, HT1080 IDH1KD tx, HT1080-NT tox)
Cc1cnc(-n2ncc(C(=O)N(C)Cc3cccc4ncccc34)c2C(C)C)nc1-c1ccc(F)cc1	none (no result: ELG1 DNA repair, IL1B secr inh, HT1080 IDH1KD tx, HT1080-NT tox)
COc1ccc(NC(=O)c2c(N)no[n+]2[O-])c(OC)c1	ELG1 DNA repair inconclusive
O=C1NC(c2ccc3ccccc3c2)Nc2ccccc21 (stereo not drawn)	TDP1 cell CPT 16µM, HT1080 IDH1KD tx inconclusive, DT40 TDP1 no CPT 6.5µM, HT1080-NT tox inconclusive (no result: ELG1 DNA repair)
COCCn1c(C)cc(O)c(C(c2ccccc2)N2CCN(c3ccccc3)CC2)c1=O (stereo not drawn)	none (no result: ELG1 DNA repair, IL1B secr inh, HT1080 IDH1KD tx, HT1080-NT tox)
CCCCCCc1cc2cc(-c3nnc(-c4cc(OC)c(OC)c(OC)c4)o3)c(=O)oc2cc1O	ELG1 DNA repair inconclusive, TDP1 cell CPT inconclusive, DT40 TDP1 no CPT 23µM
